# Hit rate of the full screen: of about 310,000 compounds, about 14,000 (4.5%) showed an effect of 50% or more. The effect is printed as a negative number. The list comes from a sample in which strong results are over-represented; it also holds similar structures and randomly drawn compounds.
# Molecular target: human ether-à-go-go-related gene (hERG) potassium channel (human, UniProt Q12809)
# Assay: primary screen, population patch clamp on CHO cells stably expressing hERG; higher = less effect of the substance
# 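Also: peak tail current of the secondary pulse compared with the same well before compound.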
# Sequence of human ether-à-go-go-related gene (hERG) potassium channel (Q12809 whole entry, looked up): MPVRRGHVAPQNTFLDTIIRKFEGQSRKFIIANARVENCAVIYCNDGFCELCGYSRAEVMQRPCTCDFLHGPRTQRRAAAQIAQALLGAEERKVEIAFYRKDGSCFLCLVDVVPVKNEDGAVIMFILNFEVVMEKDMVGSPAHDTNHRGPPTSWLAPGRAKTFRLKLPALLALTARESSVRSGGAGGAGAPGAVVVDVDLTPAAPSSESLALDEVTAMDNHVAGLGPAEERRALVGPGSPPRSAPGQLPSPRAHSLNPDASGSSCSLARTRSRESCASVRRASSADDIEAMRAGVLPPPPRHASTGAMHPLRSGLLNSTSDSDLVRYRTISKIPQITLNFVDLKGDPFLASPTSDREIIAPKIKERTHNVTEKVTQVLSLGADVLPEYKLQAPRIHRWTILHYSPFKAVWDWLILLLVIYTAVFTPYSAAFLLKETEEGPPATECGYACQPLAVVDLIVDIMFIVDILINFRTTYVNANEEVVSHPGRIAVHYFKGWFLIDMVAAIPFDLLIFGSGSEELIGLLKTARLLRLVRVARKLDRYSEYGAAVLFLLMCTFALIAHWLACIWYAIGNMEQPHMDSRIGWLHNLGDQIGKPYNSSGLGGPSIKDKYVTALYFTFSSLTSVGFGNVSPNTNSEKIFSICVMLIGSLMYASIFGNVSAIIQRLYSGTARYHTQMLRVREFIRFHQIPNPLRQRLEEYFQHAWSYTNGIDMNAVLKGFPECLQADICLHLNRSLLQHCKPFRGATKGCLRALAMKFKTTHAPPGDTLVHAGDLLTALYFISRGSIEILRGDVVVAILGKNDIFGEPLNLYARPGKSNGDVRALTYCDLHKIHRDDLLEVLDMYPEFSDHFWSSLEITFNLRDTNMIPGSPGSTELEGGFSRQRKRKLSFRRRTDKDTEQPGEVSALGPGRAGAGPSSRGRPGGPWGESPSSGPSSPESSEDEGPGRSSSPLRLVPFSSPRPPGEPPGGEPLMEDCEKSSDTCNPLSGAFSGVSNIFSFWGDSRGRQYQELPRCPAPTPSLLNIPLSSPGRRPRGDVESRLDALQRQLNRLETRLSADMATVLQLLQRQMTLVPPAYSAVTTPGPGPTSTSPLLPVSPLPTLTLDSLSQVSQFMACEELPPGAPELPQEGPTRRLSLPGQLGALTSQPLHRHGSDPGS
row,SMILES,"hERG current change (%, negative = inhibition) at 10uM [%]"
1,COC(=O)C1=C(C)N(CCc2ccc(OC)c(OC)c2)C(=O)C1,18.5
2,CCC(=O)c1ccc(OCC(=O)NCC2COc3ccccc3O2)cc1 (stereo not drawn),-25.5
3,O=C(Nc1ccc(-c2nc3ccccc3[nH]2)cc1)c1ccc2c(c1)OCO2,6.85
4,Clc1ccccc1Cn1nnc2c(Nc3ccccc3)ncnc21,-0.775
5,Oc1c(-c2cc(-c3ccco3)[nH]n2)ccc2ccccc12,13.7
6,COCCCn1c(C(=O)N2CC(C)OC(C)C2)cc2c(=O)n3cccc(C)c3nc21 (stereo not drawn),0.735
7,COc1ccc(OCC(O)CN2CCN(c3ccccc3)CC2)cc1.Cl (stereo not drawn),-39.2
8,COCCNC(=O)c1cc(Sc2nnc(C)s2)nc2ccccc12,-18.2
9,Cc1ccc(-c2nc3nc4ccccc4nc3n2Cc2ccco2)cc1,-18.7
10,O=C(Nc1c(C(=O)N2CCN(c3ccccn3)CC2)oc2ccccc12)c1ccc([N+](=O)[O-])cc1,-51
11,CC(=O)c1ccn(S(=O)(=O)c2ccc(Cl)cc2)c1,6.57
12,O=C1C=C(c2ccc(-c3ccccc3)cc2)C[C@@H](c2ccc(F)cc2)C1,6.67
13,O=c1c2ccccc2c(C=NCCCN2CCOCC2)c(O)n1Cc1ccccc1,-47.7
14,Cc1cc(NCCCn2ccnc2)n2nc(-c3ccc(Cl)cc3)cc2n1,-74.6
15,NC(=O)N1N=C2/C(=C/c3ccccc3)CCCC2C1c1ccccc1 (stereo not drawn),-17.1
16,CCOC(=O)C1=C(C)N(CC(C)C)C(=O)/C1=C\c1ccc(OCC(=O)Nc2ccccc2)cc1,-9.9
17,COc1ccc(/C=C(/NC(=O)c2ccccc2)C(=O)NCCCn2ccnc2)cc1OC,19
18,CC1CCCCN1CCCNc1ccc(C(CC(N)=O)NC(=O)Cc2cccc3ccccc23)cc1[N+](=O)[O-] (stereo not drawn),-14.6
19,COc1ccc(NC(=O)c2ccc(-c3nn(C)c(=O)c4ccccc34)cc2)cc1C(N)=O,6.4
20,CN(C)CCCOc1ccc2c(c1)Sc1ccccc1CC2=O.Cl,-74.3
21,O=C(NCCN1CCN(c2ccccc2)CC1)Nc1ccccc1Br,-52.1

row,SMILES,"hERG current change (%, negative = inhibition) at 10uM [%]"
1,CN(CC(O)COc1c(F)cc(Br)cc1F)C1CCCCC1.Cl (stereo not drawn),-65.9
2,COc1ccccc1CCNC(=O)c1ccc2nc[nH]c2c1,3.97
3,O=C(Nc1ccccc1N1CCOCC1)c1ccc(F)c(S(=O)(=O)N2CCOCC2)c1,-12.6
4,COc1ccc(-c2c[n+]3c(n2-c2ccccc2)SCC3)cc1OC.[Br-],4.92
5,COc1ccc(C2(C(=O)NCCCN3CCOCC3)CCOCC2)cc1.Cl,10.6
6,COc1cc(Nc2c3ccccc3nc3ccccc23)cc(OC)c1OC,-63.9
7,Cc1ccc(CSCC(=O)N(C)CC(=O)Nc2ccc(C)cc2)cc1,-2.48
8,C#CCOc1ccccc1CNC1CCN(Cc2ccccc2)CC1.O=C(O)C(=O)O,-29.3
9,COc1cc(O)sc1C=Nc1ccc(Cl)cc1,4.72
10,O=C1c2oc3ccccc3c(=O)c2C(c2ccccn2)N1Cc1ccccc1 (stereo not drawn),5.53
11,Cc1cc(C(=O)OCC(=O)Nc2nc(-c3ccccc3)cs2)c(C)o1,15.8
12,OC1C2(Cc3ccccc3)CN3CCN(C2)CC1(Cc1ccccc1)C3 (stereo not drawn),-1.47
13,Cc1cccc(C)c1NC(=S)N(CCN1CCCCCC1)Cc1ccco1,-34.9
14,CNC(=O)c1[nH]cnc1C(=O)NCC(=O)OCc1ccccc1,13.9
15,COc1cccc(-c2nn(-c3ccccc3)cc2/C=C(\C#N)C(=O)NCCCn2ccnc2)c1,-38.8
16,CCN(CC)S(=O)(=O)c1cc(-c2nnc(-c3ccc(Br)cc3)o2)ccc1Br,12.7
17,CN(CCOc1ccccc1)C(=O)c1ccc(OC2CCN(C(=O)C3CC3)CC2)cc1,-25.7
18,O=CN1CCCN(Cc2nc(-c3cccc(Cl)c3)no2)CC1,-13.3
19,OCC1(Cc2ccccc2)CCN(Cc2ccccn2)CC1,-9.51
20,O=C(CN1CCN(S(=O)(=O)c2ccccc2)CC1)Nc1ccc(Cl)c([N+](=O)[O-])c1,-65
21,COCC(C)n1c(-c2ccc3c(c2)NC(=O)CO3)csc1=Nc1ccc(OC(F)F)cc1 (stereo not drawn),2.76
